# Data: PubChem BioAssay AID1080 (Emory University Molecular Libraries Screening Center, 2008)
# Among all 1,300 compounds or so, about 640 (49%) were called active.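 How the source made its calls: active means cAMP induction above 50% in the main assay while under 30% in all four parallel counter assays; inactive means the rest.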 So high a share suggests a set chosen from earlier hits. Not all results are given here.
# Tests used:
# [1] = EP2 hit retest with parallel cAMP counter-assays – cell-based, five parallel assays, C6 glioma, HEK293, counter-screen for EP2 modulator project, confirmation (AID 1080); details: C6 glioma EP2 cells, cAMP HTRF induction
# [2] = target: Prostaglandin E2 receptor EP2 subtype (Homo sapiens) (UniProt P43116); assay: as above; details: C6 glioma EP2 cells, cAMP HTRF induction; stronger effect = higher value; screened at 20 µM (by protocol); percent of 1 uM PGE2 response; plus low (about EC15) PGE2 agonist
# [3] = measured here: EP4 receptor counter-screen, percent of 1 uM PGE2 response, plus low (about EC15) PGE2 agonist
# [4] = measured here: beta2 adrenergic HEK293 counter-screen
# [5] = measured here: cAMP conditions counter-screen
# [6] = measured here: parent C6 cells counter-screen
SMILES,"cAMP induction [1, 3]","cAMP induction [1, 4]","cAMP induction [1, 5]","cAMP induction [1, 6]",cAMP induction [2]
O=C(COC(=O)c1ccccc1)Nc1ccccc1Sc1ccccc1,5.14%,-16.3%,-4.67%,-4.62%,66.8% (active)
O=c1c2ccccc2nc2n1C1(CCCCC1)Cc1ccccc1-2,-3.33%,-1.27%,0.00333%,-4.35%,55.1% (active)
CCc1ccccc1NC(=O)/C(=C/c1ccccc1)c1ccccc1,-11.7%,34%,-0.563%,-0.623%,53.6% (inactive)
CCCCOc1ccc(-c2nnc(-c3ccco3)o2)cc1,-1.8%,-7.34%,3.34%,3.09%,50.4% (active)
O=C(Nc1ccccc1N1CCCCC1)c1cccc(F)c1,20.9%,-8.46%,-6.32%,-1.46%,54.4% (active)
CN(C)Cc1ccc(F)cc1Sc1cc(Cl)ccc1Cl,-1.47%,-10.1%,-3.1%,2.77%,45.2% (inactive)
COc1c2c(cc3occ(-c4ccc5c(c4)OCO5)c(=O)c13)OC(C)(C)C=C2,-0.877%,-13.4%,2.3%,4.12%,46.1% (inactive)
O=c1c2ccccc2c(-c2ccc(Br)cc2)nn1Cc1ccccc1,4.3%,8.28%,-3.64%,0.753%,72.8% (active)
CC[C@@H]1Cc2cc(O)ccc2C2=C1c1ccc(O)cc1C[C@H]2CC,-0.0767%,-11.7%,6.45%,2.02%,34.5% (inactive)
COC(=O)C1=C(C)N(C)C(C)=C(C(=O)OC)C1c1cccc(Br)c1,-5.89%,5.82%,-5.28%,1.49%,46% (inactive)
CCOC(=O)c1c(C2CC2)csc1NC(=O)CSCc1c(C)noc1C,-15.3%,-5.42%,-2.02%,2.56%,48.8% (inactive)
CC1(C)Cc2nc3sc4c(SCC(=O)NC(c5ccccc5)c5ccccc5)ncnc4c3cc2CO1,71.8%,71.7%,70.8%,70%,68.6% (inactive)
CCC(C)(C)c1ccc(OCC(=O)N(C)C)c(C(C)(C)CC)c1,-18%,-18.7%,-1.65%,-11.3%,18.5% (inactive)
CSc1ncnc2sc(C)c(C)c12,5.89%,2.78%,5.03%,0.0167%,42.1% (inactive)
CCOC(=O)C1=C(CN2CCc3ccccc32)NC(=O)NC1c1ccc(Cl)cc1 (stereo not given),-13%,-5.75%,-12.2%,-1.26%,42.4% (inactive)
Cc1cc(C#N)c(SCC(N)=O)nc1-c1ccc(F)cc1,9.53%,7.22%,2.14%,-4.05%,50.9% (active)
CC1(C)CC2CC(C)(CN2c2ncnc3ccc(Br)cc23)C1 (stereo not given),-0.537%,-0.287%,6.56%,5.43%,25.7% (inactive)
CCN1CCN(c2c(Cl)cccc2NC(=O)c2ccc(Br)o2)CC1,9.56%,-6.35%,8.3%,10.5%,45.8% (inactive)
CCOC(=O)C(CC)Sc1ncnc2c1nnn2-c1ccc(F)cc1 (stereo not given),-7.74%,17%,0.993%,2.03%,50.7% (active)
CC1CCN(c2nc3c(c(=O)[nH]c(=O)n3C)n2CCCc2ccccc2)CC1,4.8%,-2.72%,-1.35%,-0.403%,42.2% (inactive)
CCOC(=O)c1c(N)nn(C(=O)c2ccccc2)c1-c1ccccc1,-2.57%,-8.03%,0.963%,-2.53%,53.3% (active)
O=c1cc(N2CCCCC2)c(-c2ccccc2)nn1Cc1cccc(F)c1,-7.11%,-13%,3.15%,3.46%,79.6% (active)
Cc1cccc(Cn2c(N3CCN(c4ccccc4)CC3)nc3c2c(=O)n(C)c(=O)n3C)c1,-5.29%,-6.91%,5.21%,1.06%,54.8% (active)
CSc1nc2ccccc2c(=O)n1Cc1ccc(F)cc1,1.87%,10%,-3.28%,0.81%,44.6% (inactive)
CCOc1ccc(NC(=O)CSc2ncnc3c2sc2ccccc23)cc1,80.8%,81.1%,79.9%,80.1%,77.7% (inactive)
O=C(CN1CCCCC1)N1c2ccccc2Sc2ccc(C(F)(F)F)cc21,-11.3%,-1.41%,-5.21%,-5.14%,47.3% (inactive)

SMILES,"cAMP induction [1, 3]","cAMP induction [1, 4]","cAMP induction [1, 5]","cAMP induction [1, 6]",cAMP induction [2]
Cc1nc2ccccc2c(-c2ccccc2)c1C(=O)c1ccccc1,2.31%,4.97%,-6.03%,-0.11%,88.9% (active)
Cc1ccccc1C(=O)Nc1ccccc1Sc1ccccc1,-6.34%,-0.06%,-1.62%,-1.24%,73.7% (active)
CC(C)Oc1ccc(Cc2n[nH]c(=S)n2Cc2ccccc2)cc1Cl,-4.47%,-10.4%,0.63%,2.28%,40% (inactive)
CC(=O)c1ccc2c(c1)c1ccccc1n2CC(C)C,8.49%,0.833%,9.82%,9.42%,58.9% (active)
CCOCC(=O)Nc1sc2c(c1C(=O)OCC)CCCC2,-16%,3.07%,3.98%,1.75%,40.6% (inactive)
O=c1c2ccccc2c(-c2ccccc2)nn1Cc1ccccc1,1.05%,4.51%,-1.54%,-0.867%,78% (active)
NC(=O)COc1ccc(C23CC4CC(CC(C4)C2)C3)cc1,-2.42%,-18.4%,7.34%,-0.99%,64.6% (active)
O=C(Nc1ccccc1N1CCCCC1)c1ccc2nccnc2c1,-20.6%,-12.3%,-1.35%,-3.85%,56.9% (active)
Cc1ccc(C(=O)c2c(NC(=O)c3ccncc3)sc3c2CCCC3)cc1,4.56%,-17.1%,0.45%,3.43%,54.2% (active)
COC(=O)c1sc2[nH]c(=S)n(N)c(=O)c2c1C,68.1%,67.4%,67.6%,66.3%,70.6% (inactive)
Oc1ccc(/C=N/N(Cc2ccccc2)c2ccccc2)cc1,-13.7%,-14.9%,-0.103%,2.51%,55.2% (active)
Cc1cccc2cc(CN(Cc3cccs3)C(c3nnnn3C3CCCC3)C(C)C)c(=O)[nH]c12 (stereo not given),-2.3%,-6.33%,1.55%,3.32%,59.5% (active)
COc1ccccc1NC(=O)CSc1nnc(Cn2nnc(-c3ccccc3)n2)n1-c1ccccc1,-5.84%,-2.51%,2.46%,3.99%,61.9% (active)
CC(C)NC(=S)NN=C1CCCCCCCCCCC1,1.01%,7.6%,2.87%,-7.59%,54.8% (active)
COC(=O)CSc1nc2c(c(C3CC=CCC3)c1C#N)CCC2 (stereo not given),1.11%,7.56%,3.4%,4.46%,69.8% (active)
O=c1[nH]c(CSc2ncc(-c3ccc(F)cc3)n2Cc2ccco2)nc2ccccc12,-12.9%,-5.45%,-6.27%,-5.69%,39.9% (inactive)
Cc1ccc(Nc2cc(C)nc3c(C)ccc([N+](=O)[O-])c23)cc1,-1.3%,15.4%,0.53%,-0.713%,57.4% (active)
Cc1ccccc1-c1n[nH]c(=S)n1/N=C/c1ccc(-c2ccccc2Br)o1,18.4%,14.3%,22.4%,19.4%,57.9% (active)
CC(C)(C)c1nc2ccccc2c(=O)n1N1C(=O)c2ccccc2C1=O,-2.16%,4.41%,5.06%,3.57%,36.9% (inactive)
Cc1nn2c(c1-c1ccccc1)N=C(c1ccco1)CC2c1ccccc1 (stereo not given),-13.9%,-0.13%,0.137%,4.52%,36.7% (inactive)
Cc1ccc(-n2c(SCC(=O)Nc3ccc4c(c3)OCO4)nnc2-c2ccoc2C)cc1,7.89%,-0.777%,-1.2%,-1.05%,40.3% (inactive)
Cc1cc(NC(=O)CN2CCCC(C)C2)n(-c2nc3ccccc3s2)n1 (stereo not given),16.2%,6.5%,-2.07%,-6.69%,50.7% (active)
COc1ccc(C)c(Cn2c(-c3nonc3N)nc3ccccc32)c1,4.7%,-6.52%,1.9%,1.52%,69.6% (active)
FC(F)(F)c1cccc(-c2cc3ccccc3nc2N2CCCC2)c1,17.7%,-13%,-2.73%,-3.28%,52.7% (active)
CCCc1cc(-c2n[nH]c(=S)n2Cc2ccccc2)cs1,1.9%,-7.59%,-4.47%,1.74%,37.8% (inactive)
CCCCCn1c(SCCC(C)C)nc2c1c(=O)[nH]c(=O)n2C,-16.3%,-18.1%,1.4%,-0.767%,59.3% (active)
